“And” between values parts separate entries of the source, which are not always exact repeats. Equal entries are not always repeated. Out of some 360,000 compounds screened, about 3,900 (1.1%) were called active. The entries come from a sample that favours actives as a whole. Values without a mark were called inactive.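 How the source made its calls: active means mean replicate inhibition score of at least 50 and every replicate individually at or above 50; inconclusive means only one of the two criteria met; inactive means mean below 50 and not all replicates reaching 50.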
Test: inhibitors of HIV-1 Env-driven cell-cell fusion, primary screen, HeLa-JRFL effector, CEM21 target cells, luciferase (AID 651610);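 further: 0% = plate neutral controls and 100% = maraviroc near 300 nM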
Conditions: active compounds read high; at 12.3 µM unless noted

SMILES | inhibition
Cc1cc(N2CCNC[C@@H]2C)ccc1N1CC[C@H](O)C1 | 0.23%
O=C(c1ccccc1)C(O)(CN1CCCCC1)c1ccccc1 (stereo not given) | 8.44%
CC(=O)C1(O)CCC2C3CCC4=C(Cl)C(=O)CCC4(C)C3CCC21C (stereo not given) | 16.9%
O=S(=O)(c1ccccc1)N1CCC2CCNC2C1 (stereo not given) | -11.9%
CCOC(=O)[C@@H]1[C@@H]2NC(=O)N[C@@]1(C)Oc1ccccc12 | -2.84% [at 16.7 µM] and -0.731% [at 16.7 µM]
O=C(O)[C@@H]1[C@@H](CO)[C@@H]2Cn3c(ccc(-c4ccccc4F)c3=O)[C@H]1N2C(=O)c1cccnc1 | 1.12% [at 16.7 µM]
COC(=O)C[C@@H]1CC[C@@H]2NC[C@@H](O)COC[C@H]2O1 | -11.9% [at 16.7 µM]
C[C@@H]1CN([C@H](C)CO)C(=O)CCCn2cc(nn2)CO[C@@H]1CN(C)C(=O)Oc1cccc2ccccc12 | 0.664% [at 16.7 µM]
O=C(O)[C@H]1[C@H](CO)[C@H]2Cn3c(ccc(-c4ccccc4F)c3=O)[C@@H]1N2C(=O)c1cccnc1 | -4.52% [at 16.7 µM]
CCC(C)(O)C(=O)OC1C(=O)OC2CC3C(C)=CC(=O)C(O)C3(C)C3C4(O)OCC23C1C(C)C4O (stereo not given) | 75.7% (active)
CC(C)(C)c1ccc(CN2C(=O)CN=C(c3ccccc3)c3ccccc32)cc1 | 86.8% (active)
C[C@H](CO)N1C[C@H](C)[C@H](CN(C)C(=O)Oc2ccc3ccccc3c2)OCc2cnnn2CCCC1=O | -15.9% [at 16.7 µM]
CCCCCCCCCCCCn1ccc(=N)cc1 | 69% (active)
O=C1CC(=O)N(Cc2ccccc2)C(=O)N1CCCCCCN1C(=O)CC(=O)N(Cc2ccccc2)C1=O | -2.61%
CS(=O)(=O)N1CCC2CCNC2C1 (stereo not given) | -7.16%

— PubChem BioAssay AID651610 (Broad Institute, 2012)
